Active and inactive are the calls of the source. Rule for the calls: active = hit-call score of the fitted dose curve at least 0.9, where 1 is the maximum; inactive = score below 0.9.
biological target: human CYP2E1, CYP2E1 (gene 1571) (UniProt P05181); test: NVS_ADME_hCYP2E1: NovaScreen (NVS) CYP450-related Enzyme Activity (ADME) Assay for human CYP2E1
Experimental: NVS_ADME_hCYP2E1 is a biochemical, single-readout assay that uses extracted gene-proteins in a cell-free assay. Measurements were taken 0.5 hour after chemical dosing in a 96-well plate.NVS_ADME_hCYP2E1 is one of one assay component(s) measured or calculated from the NVS_ADME_hCYP2E1 assay. It is designed to make measurements of enzyme activity, a form of enzyme reporter, as detected with fluorescence intensity signals by Fluorescence technology.Data from the assay component NVS_ADME_hCYP2E1 was analyzed into 1 assay endpoint. This assay endpoint, NVS_ADME_hCYP2E1, was analyzed in the positive analysis fitting direction relative to Acetonitrile as the negative control and baseline of activity. Using a type of enzyme reporter, loss-of-signal activity can be used to understand changes in the enzymatic activity as they relate to the gene CYP2E1. Furthermore, this assay endpoint can be referred to as a primary readout, because this assay has produced multiple assay endpoints where this one serves a enzymatic activity function. To generalize the intended target to other relatable targets, this assay endpoint is annotated to the cyp intended target family, where the subfamily is xenobiotic metabolism.
Binding assays used specific radioligands (tritiated, iodinated) with non-radioactive competitive displacement ligands in agonist or antagonist protocols (as indicated) and various reference compounds and inhibitors to titrate specific binding to receptors and transporters. Most enzyme assays (CYPs, kinases, phosphatases, proteases, HDACs) used recombinant protein and specific substrates (fluorescence mostly, some colorimetric and radioactive) and inhibitors, followed by a biochemical separation of substrate and product. All assays for the biochemical HTS were initially run in duplicate at a single concentration (10 uM for CYP450 assays and 25 uM for all others). Assay-chemical combinations meeting a pre-defined threshold (e.g., 30% inhibition and other criteria defined below) were then run in singleton concentration-response format with maximum concentration of 20 uM for CYPs and 50 uM for all others. Each assay was run with positive and negative controls, and concurrent controls on every plate. The follow-up (secondary) screen tested active chemical-pairs in concentration series, as well as a few additional assays not tested in the primary screen, some selected negative inactives, and several cases re-run in the concentration series for confirmatory purposes.

Chain of human CYP2E1, CYP2E1 (gene 1571) (P05181 whole entry, looked up): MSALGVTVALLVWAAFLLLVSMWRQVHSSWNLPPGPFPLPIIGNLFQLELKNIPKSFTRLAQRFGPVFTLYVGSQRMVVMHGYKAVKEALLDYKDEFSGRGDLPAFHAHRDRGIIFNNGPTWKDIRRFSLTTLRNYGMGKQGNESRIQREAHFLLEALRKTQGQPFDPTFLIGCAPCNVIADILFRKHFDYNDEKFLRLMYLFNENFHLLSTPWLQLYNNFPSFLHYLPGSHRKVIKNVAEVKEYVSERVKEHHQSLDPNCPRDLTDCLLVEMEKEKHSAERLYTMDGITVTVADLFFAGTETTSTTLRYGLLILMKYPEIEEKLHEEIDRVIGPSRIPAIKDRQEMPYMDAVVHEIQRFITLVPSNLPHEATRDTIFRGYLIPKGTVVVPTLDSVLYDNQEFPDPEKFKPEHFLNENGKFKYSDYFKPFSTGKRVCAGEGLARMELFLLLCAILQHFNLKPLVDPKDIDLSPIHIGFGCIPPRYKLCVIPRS

SMILES	outcome	AC50
COP(=S)(OC)SCn1nnc2ccccc2c1=O	inactive	–
COP(=S)(OC)Oc1ccc([N+](=O)[O-])c(C)c1	–	319 nM (active)
COc1nn(CSP(=S)(OC)OC)c(=O)s1	inactive	–
CCCN(CCOc1c(Cl)cc(Cl)cc1Cl)C(=O)n1ccnc1	–	486 nM (active)
CC(C)(C)C(O)C(Oc1ccc(Cl)cc1)n1cncn1 (configuration not stated)	–	604 nM (active)
N#CSCSC#N	inactive	–
CC[C@H](C)[C@H]1O[C@]2(C=C[C@@H]1C)C[C@@H]1C[C@@H](C/C=C(\C)[C@@H](O[C@H]3C[C@H](OC)[C@@H](O[C@H]4C[C@H](OC)[C@@H](NC)[C@H](C)O4)[C@H](C)O3)[C@@H](C)/C=C/C=C3\CO[C@@H]4[C@H](O)C(C)=C[C@@H](C(=O)O1)[C@]34O)O2	–	551 nM (active)
COP(=S)(OC)Oc1ccc([N+](=O)[O-])cc1	inactive	–
CC(C)NC(=O)N1CC(=O)N(c2cc(Cl)cc(Cl)c2)C1=O	inactive	–
CCC(=NOC/C=C/Cl)C1=C(O)CC(C2CCOCC2)CC1=O (configuration not stated)	–	3500 nM (active)
N#Cc1c[nH]cc1-c1cccc2c1OC(F)(F)O2	inactive	–
FC(F)C(F)(F)OCC(Cn1cncn1)c1ccc(Cl)cc1Cl (configuration not stated)	inactive	–
